In PubChem BioAssay (Tox21):
Several values for one entry are separate records, joined by “and”; a condition that tells them apart may be missing. Identical values can stand only once. Inconclusive results are not listed. Activity calls are given as the source filed them. Calls follow the shape of the dose curve; as a rule, active = well fitted curve in the direction sought with a large enough effect in the repeat runs; inconclusive = weak or mixed curves; inactive = no such curve, though single readings can be large; an effect the other way counts as inactive or inconclusive.

Key:
[1] = A CellTox Green Cytotoxicity Assay to monitor cytotoxicity in HEK293 cells - 40 hour (AID 1224871); also: nearly all actives have a fitted effect of over 45% in size; also: potency is read from the fitted curve at half-maximal effect
Procedure, shortened: (§1)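 Nonlytic real-time cytotoxicity: HEK293 + CellTox Green reagent plated, 5 h preincubation, pintool compound addition (23 nL in DMSO), 37 C for 40 h, fluorescence measured at successive time points.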

[2] = qHTS RealTime-Glo MT Cell Viability Assay in HEK293 cells - 16 hour (AID 1224872); also: nearly all actives have a fitted effect of over 50% in size; also: potency is read from the fitted curve at half-maximal effect
Procedure, shortened: (§2)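 Viability tracked continuously by luminescence as live cells reduce a prosubstrate for NanoLuc; HEK293 cells preincubated 5 h, compound-treated at 37 C, and read at 0, 8, 16, 24, 32 and 40 h.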

[3] = qHTS RealTime-Glo MT Cell Viability Assay in HepG2 cells - 8 hour (AID 1224873); also: nearly all actives have a fitted effect of over 55% in size; also: potency is read from the fitted curve at half-maximal effect
Procedure, shortened: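 HepG2 cells (600/well) mixed with RealTime-Glo MT reagent, settled 5 h at 37 C/5% CO2 before compound addition. Nonlytic NanoLuc luminescence from viable-cell prosubstrate reduction read repeatedly during 40 h treatment at 37 C.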

[4] = qHTS RealTime-Glo MT Cell Viability Assay in HEK293 cells - 40 hour (AID 1224874); conditions: RealTime-Glo luminescence; max response: hits give low values; also: nearly all actives have a fitted effect of over 50% in size; also: potency is read from the fitted curve at half-maximal effect
Procedure, shortened: (§3)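 Cells were seeded together with NanoLuc luciferase and a prosubstrate that viable cells reduce to a luciferase substrate. After a 5 h incubation at 37 C/5% CO2, compounds were added and luminescence was measured repeatedly during 40 h of treatment.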

[5] = A CellTox Green Cytotoxicity Assay to monitor cytotoxicity in HEK293 cells - 24 hour (AID 1224875); also: nearly all actives have a fitted effect of over 45% in size; also: potency is read from the fitted curve at half-maximal effect
Procedure, shortened: as §1

[6] = qHTS RealTime-Glo MT Cell Viability Assay in HepG2 cells - 32 hour (AID 1224877); also: nearly all actives have a fitted effect of over 55% in size; also: potency is read from the fitted curve at half-maximal effect
Procedure, shortened: (§4)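 Viability was tracked continuously by NanoLuc luminescence from prosubstrate reduced by living HepG2 cells, at successive time points over 40 h of compound exposure. Cells with reagent were preincubated 5 h at 37 °C before compound addition.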

[7] = A CellTox Green Cytotoxicity Assay to monitor cytotoxicity in HepG2 cells - 24 hour (AID 1224878); also: nearly all actives have a fitted effect of over 45% in size; also: potency is read from the fitted curve at half-maximal effect
Procedure, shortened: (§5)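 Read-out is fluorescence of a cyanine dye excluded from live cells that stains DNA of dead HepG2 cells, with signal proportional to cytotoxicity. Plates were read at 0, 8, 16, 24, 32 and 40 h after compound addition.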

[8] = A CellTox Green Cytotoxicity Assay to monitor cytotoxicity in HepG2 cells - 40 hour (AID 1224879); also: nearly all actives have a fitted effect of over 40% in size; also: potency is read from the fitted curve at half-maximal effect
Procedure, shortened: as §5

[9] = A CellTox Green Cytotoxicity Assay to monitor cytotoxicity in HEK293 cells - 32 hour (AID 1224881); also: nearly all actives have a fitted effect of over 40% in size; also: potency is read from the fitted curve at half-maximal effect
Procedure, shortened: as §1

[10] = A CellTox Green Cytotoxicity Assay to monitor cytotoxicity in HepG2 cells - 0 hour (AID 1224882); also: nearly all actives have a fitted effect of over 35% in size
Procedure, shortened: as §5

[11] = A CellTox Green Cytotoxicity Assay to monitor cytotoxicity in HepG2 cells - 32 hour (AID 1224883); also: nearly all actives have a fitted effect of over 50% in size; also: potency is read from the fitted curve at half-maximal effect
Procedure, shortened: as §5

[12] = A CellTox Green Cytotoxicity Assay to monitor cytotoxicity in HEK293 cells - 8 hour (AID 1224884); also: nearly all actives have a fitted effect of over 35% in size
Procedure, shortened: as §1

[13] = qHTS RealTime-Glo MT Cell Viability Assay in HepG2 cells - 16 hour (AID 1224885); also: nearly all actives have a fitted effect of over 50% in size; also: potency is read from the fitted curve at half-maximal effect
Procedure, shortened: as §4

[14] = qHTS RealTime-Glo MT Cell Viability Assay in HEK293 cells - 24 hour (AID 1224886); also: nearly all actives have a fitted effect of over 50% in size; also: potency is read from the fitted curve at half-maximal effect
Procedure, shortened: as §2

[15] = qHTS RealTime-Glo MT Cell Viability Assay in HEK293 cells - 8 hour (AID 1224887); also: nearly all actives have a fitted effect of over 50% in size; also: potency is read from the fitted curve at half-maximal effect
Procedure, shortened: as §3

[16] = A CellTox Green Cytotoxicity Assay to monitor cytotoxicity in HEK293 cells - 16 hour (AID 1224888); also: nearly all actives have a fitted effect of over 35% in size
Procedure, shortened: as §1

[17] = A CellTox Green Cytotoxicity Assay to monitor cytotoxicity in HepG2 cells - 8 hour (AID 1224890); also: nearly all actives have a fitted effect of over 45% in size
Procedure, shortened: as §5

[18] = A CellTox Green Cytotoxicity Assay to monitor cytotoxicity in HepG2 cells - 16 hour (AID 1224876); also: nearly all actives have a fitted effect of over 45% in size; also: potency is read from the fitted curve at half-maximal effect
Procedure, shortened: as §5

[19] = qHTS RealTime-Glo MT Cell Viability Assay in HEK293 cells - 0 hour (AID 1224880)
Procedure, shortened: as §3

[20] = qHTS RealTime-Glo MT Cell Viability Assay in HepG2 cells - 0 hour (AID 1224889); also: nearly all actives have a fitted effect of over 50% in size
Procedure, shortened: as §4
% is scaled to controls: 0 for no effect and ±100 for the full control effect.

CN(C)c1ccc(N=O)cc1
active: Potency [1] 11 µM and 19.5 µM | Potency [2] 15.5 µM and 21.9 µM | Potency [3] 49.1 µM and 24.5 µM | Potency [4] 13.8 µM and 19.5 µM | Potency [5] 13.8 µM and 19.5 µM | Potency [6] 34.7 µM | Potency [7] 49.1 µM | Potency [8] 34.8 µM and 12.3 µM | Potency [9] 11 µM and 19.5 µM | Potency [11] 39 µM | Potency [13] 55.1 µM and 43.6 µM | Potency [14] 15.5 µM and 24.5 µM | Potency [15] 15.5 µM and 21.9 µM
inactive: Potency [10] | Potency [12] | Potency [16] | Potency [17]

C[N+]1(CCC(C(N)=O)(c2ccccc2)c2ccccc2)CCCCC1
inactive: Potency [1] | Potency [2] | max response [4] 0.771% | Potency [5] | Potency [18] | Potency [6] | Potency [7] | Potency [8] | outcome [19] | Potency [9] | Potency [10] | Potency [11] | Potency [12] | Potency [13] | Potency [15] | Potency [16]

CC(Oc1cccc(Cl)c1)C(=O)O (stereo not drawn)
inactive: Potency [1] | Potency [2] | max response [4] 9.01% | Potency [5] | Potency [18] | Potency [6] | Potency [7] | Potency [8] | outcome [19] | Potency [9] | Potency [10] | Potency [11] | Potency [12] | Potency [13] | Potency [14] | Potency [15] | Potency [16] | outcome [20]

COC1CC(=C(c2cccs2)c2cccs2)C[N+](C)(C)C1 (stereo not drawn)
inactive: Potency [1] | Potency [2] | max response [4] -21.7% | Potency [5] | Potency [18] | Potency [6] | Potency [7] | Potency [8] | outcome [19] | Potency [9] | Potency [10] | Potency [12] | Potency [13] | Potency [14] | Potency [15] | Potency [16]

CN1C[C@H](C(=O)N[C@]2(C)O[C@@]3(O)[C@@H]4CCCN4C(=O)[C@H](Cc4ccccc4)N3C2=O)C=C2c3cccc4[nH]cc(c34)C[C@H]21
active: Potency [3] 13.9 µM and 12.8 µM | Potency [13] 19.6 µM
inactive: Potency [1] | Potency [2] | max response [4] -10.8% | Potency [5] | Potency [18] | Potency [7] | Potency [8] | outcome [19] | Potency [9] | Potency [10] | Potency [12] | Potency [14] | Potency [15] | Potency [16] | outcome [20] | Potency [17]

COc1ccccc1N1CCNCC1
inactive: Potency [1] | Potency [2] | max response [4] -1.42% | Potency [5] | Potency [18] | Potency [6] | Potency [7] | Potency [8] | outcome [19] | Potency [9] | Potency [10] | Potency [11] | Potency [12] | Potency [13] | Potency [15] | Potency [16] | outcome [20] | Potency [17]

Cc1cccc(C)c1NC1=NCCCS1
inactive: Potency [1] | Potency [2] | max response [4] 0.136% | Potency [5] | Potency [18] | Potency [6] | Potency [7] | Potency [8] | outcome [19] | Potency [9] | Potency [10] | Potency [11] | Potency [12] | Potency [13] | Potency [14] | Potency [15] | Potency [16] | Potency [17]

COc1cc(CC(C)N)c(OC)cc1Br (stereo not drawn)
inactive: Potency [1] | Potency [2] | Potency [3] | Potency [5] | Potency [18] | Potency [6] | outcome [19] | Potency [9] | Potency [10] | Potency [12] | Potency [13] | Potency [16] | Potency [17]

O=C(O)C(O)C(O)C(=O)O (stereo not drawn)
inactive: Potency [1] | Potency [2] | max response [4] -0.119% | Potency [5] | Potency [18] | Potency [6] | Potency [7] | Potency [8] | outcome [19] | Potency [9] | Potency [10] | Potency [11] | Potency [12] | Potency [13] | Potency [14] | Potency [15] | Potency [16] | outcome [20] | Potency [17]

CC(C)(C)c1ccc(CCOc2ncnc3ccccc23)cc1
inactive: Potency [1] | Potency [2] | Potency [3] | max response [4] 3.46% | Potency [5] | Potency [18] | Potency [6] | outcome [19] | Potency [9] | Potency [10] | Potency [12] | Potency [13] | Potency [15] | Potency [16] | outcome [20] | Potency [17]

CCC(C)(C)O
inactive: Potency [1] | Potency [2] | max response [4] 6.83% | Potency [5] | Potency [18] | Potency [6] | Potency [7] | Potency [8] | outcome [19] | Potency [9] | Potency [10] | Potency [11] | Potency [12] | Potency [13] | Potency [14] | Potency [15] | Potency [16] | Potency [17]

O=[N+]([O-])/C=C/c1ccccc1
active: Potency [2] 4.98 µM and 12.3 µM | Potency [3] 49.8 µM | Potency [4] 6.27 µM and 15.5 µM | Potency [18] 55.8 µM | Potency [6] 22.2 µM and 17.4 µM | Potency [7] 22.2 µM | Potency [8] 12.5 µM | Potency [11] 17.7 µM | Potency [13] 49.8 µM and 21.9 µM | Potency [14] 6.27 µM and 13.8 µM | Potency [15] 14 µM and 15.5 µM
inactive: Potency [5] | outcome [19] | Potency [10] | Potency [12] | Potency [16]
